Several values for one entry are separate records, joined by “and”; a condition that tells them apart may be missing. Equal values may be shown once. Activity calls are given as the source filed them.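 Rule for the calls, unless noted: active = thallium flux through the channel raised or lowered by more than 3 SD from vehicle-only wells, actives on both sides; inactive = the rest.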
Assays:
[1] = signal quenchers or enhancers, Cy5 substrate/SSB – biochemical, NIH Clinical Collection, E. coli SSB, artefact control for HCV NS3 helicase inhibitor project (AID 743268; call rule not given here); settings: Cy5-oligo bound E. coli SSB, fluorescence interference
[2] = system: Hepatitis C virus NS3 helicase; experiment: blockers of NS3h binding to DNA – biochemical, fluorescence polarization, NIH Clinical Collection, primary screen (AID 743270; call rule not given here); settings: NS3 helicase binding to Cy5-dT15 DNA, stronger effect = higher value, concentration not given here
[3] = molecular target: Single-stranded DNA-binding protein (Escherichia coli (strain K12)) (UniProt P0AGE0); experiment: SSB-ssDNA binding inhibitors – biochemical, fluorescence polarization, NIH Clinical Collection, counter-screen for HCV NS3 helicase inhibitor project (AID 743271; in the data active = inhibition above about 28%); settings: E. coli SSB-DNA binding, stronger effect = higher value, concentration not given here
[4] = compounds distorting NS3 helicase fluorescence signal – biochemical, NIH Clinical Collection, artefact control for HCV NS3 helicase inhibitor project (AID 743272; call rule not given here;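 note: HCV NS3 helicase with a Cy5 labelled single stranded DNA probe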); settings: fluorescence interference counterscreen, HCV NS3 helicase assay; stronger effect = lower value
[5] = modulation of C. elegans fzo-1 (AID 1259413; call rule not given here;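 note: fzo-1 mutant C. elegans worms in liquid wells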); settings: C. elegans fzo-1 modulator screen, mean read-out; stronger effect = higher value
[6] = EMT-state selective cytotoxicity in co-culture – imaging, PC-3E GFP, TEM4-18 mCherry, primary screen (AID 1345086;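 active = compounds killing one labelled cell type while sparing the other, by normalised counts and ratio limits, not self-fluorescent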;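 for all read-outs here: cells exposed to compound for 72 h before imaging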;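 for red/green cell ratio (normalised): normalised mesenchymal count divided by normalised epithelial count so high means epithelial killing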); settings: PC-3E GFP / TEM4-18 mCherry co-culture, imaging cell counts, at 1 µM; for red/green cell ratio (normalised): actives lie on both sides, counts scaled to control wells, 1 = unselective
[7] = MELAS cybrid and Rieske KO viability enhancers – cell-based, MELAS cybrids, Rieske KO mouse fibroblasts, CellTiter-Glo, primary screen (AID 1508586;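 active = mean z-score across replicates of 1.96 or higher in either the MELAS or the Rieske mutant cell line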;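 note: z relative to plate mean and SD of compound and empty wells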); settings: low glucose
[8] = drug combination growth inhibition, ovarian cancer – cell-based, oncology-focused library, rucaparib conditional, profiling panel (AID 1508598;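 active = normalized viability below 100% at a tested concentration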); settings: patient-derived ovarian cancer cells, CellTiter-Glo viability, 144 h, stronger effect = lower value
F380Y = experiment: BK channel mutant inhibitors and activators – cell-based, U2OS BacMam, thallium flux, beta subunits, selectivity assay, profiling panel (AID 1259406); settings: U2OS BacMam BK variants, at 30 µM;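 note: initial slope of Thallos dye fluorescence rise after thallium is added; log ratio against the mean of 0.3% DMSO vehicle wells on the same plate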
F380Y/beta1 = experiment: as above; settings: U2OS BacMam BK variants, at 30 µM
F380Y/beta2Delta = experiment: as above; settings: U2OS BacMam BK variants, at 30 µM
F380Y/beta4 = experiment: as above; settings: U2OS BacMam BK variants, at 30 µM
[9] = molecular target: Calcium-activated potassium channel subunit alpha-1 (Homo sapiens) + Leucine-rich repeat-containing protein 26 (Homo sapiens) (UniProt Q12791+Q2I0M4); experiment: as above; settings: U2OS BacMam BK variants, F380Y/Slo1WT/gamma1, at 30 µM
Sequence of Calcium-activated potassium channel subunit alpha-1 (Homo sapiens) + Leucine-rich repeat-containing protein 26 (Homo sapiens) (Q2I0M4 whole entry, looked up, one chain of several): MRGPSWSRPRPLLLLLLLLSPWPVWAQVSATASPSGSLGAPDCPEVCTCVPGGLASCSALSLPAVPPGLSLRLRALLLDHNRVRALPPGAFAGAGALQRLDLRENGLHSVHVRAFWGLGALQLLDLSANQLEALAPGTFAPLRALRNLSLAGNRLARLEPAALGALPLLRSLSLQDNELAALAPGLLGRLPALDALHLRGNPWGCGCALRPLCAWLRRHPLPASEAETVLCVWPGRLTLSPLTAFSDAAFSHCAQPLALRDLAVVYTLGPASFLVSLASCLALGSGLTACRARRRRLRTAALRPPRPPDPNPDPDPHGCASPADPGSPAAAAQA

R275C = experiment: as above; settings: U2OS BacMam BK variants, at 30 µM
R275C/beta1 = experiment: as above; settings: U2OS BacMam BK variants, at 30 µM
R275C/beta2Delta = experiment: as above; settings: U2OS BacMam BK variants, at 30 µM
R275C/beta4 = experiment: as above; settings: U2OS BacMam BK variants, at 30 µM
R275C/Slo1WT/beta2 = experiment: as above; settings: U2OS BacMam BK variants, at 30 µM
[10] = P. berghei load reduction in hepatocytes – cell-based, HepG2, luciferase luminescence, HepG2 viability, primary screen (AID 624349; in the data active = parasite load remaining mostly below about 12%, no sharp cut-off; inactive = mostly above about 10%;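 note: 100% = mean of DMSO negative control wells on the same plate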); settings: P. berghei liver stage in HepG2, luciferase luminescence, concentration not given here; parasite load remaining: stronger effect = lower value; viability: measured here: HepG2 viability without parasites
[11] = viability loss with induced miR-34 in A549 – imaging, A549 dox-inducible miR-34, nuclei and caspase counts, primary screen (AID 1347080;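 active = compounds whose cell count with miR-34 switched on is under 0.7 times the count with it off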); settings: A549 miR-34 inducible, Hoechst nuclei count, 48 h
[12] = measured here: epithelial PC-3E GFP cell survival
[13] = measured here: mesenchymal TEM4-18 mCherry cell survival
[14] = MELAS cybrid survival, CellTiter-Glo 48 h, stronger effect = higher value
[15] = Rieske KO mouse fibroblast survival, CellTiter-Glo 72 h
[16] = stronger effect = lower value, cell number ratio, induced over uninduced
[17] = measured here: relative caspase fold change +Dox/-Dox
[18] = measured here: total cells with miR-34 induction, stronger effect = lower value
[19] = measured here: total cells without miR-34 induction

O=C(c1ccc(OCCN2CCCCC2)cc1)c1c(-c2ccc(O)cc2)sc2cc(O)ccc12
0.9: normalised cell number [6, 12]
active: fluorescence ratio [4] 0.8 | viability ([8]; at 0.00122 µM, OCI-P5x cells, with rucaparib 20 µM, 100% = cells with rucaparib alone) 97.6% | viability ([8]; at 0.00488 µM, OCI-P5x cells, with rucaparib 20 µM, 100% = cells with rucaparib alone) 79.4% | viability ([8]; at 0.00488 µM, OCI-P5x cells, without rucaparib) 94.8% | viability ([8]; at 0.0195 µM, OCI-P5x cells, with rucaparib 20 µM, 100% = cells with rucaparib alone) 90% | viability ([8]; at 0.0195 µM, OCI-P5x cells, without rucaparib) 94.3% | viability ([8]; at 1.25 µM, OCI-P5x cells, with rucaparib 20 µM, 100% = cells with rucaparib alone) 89.1% | viability ([8]; at 5 µM, OCI-P5x cells, with rucaparib 20 µM, 100% = cells with rucaparib alone) 40% | viability ([8]; at 5 µM, OCI-P5x cells, without rucaparib) 63.8%
0.306 and -0.238 and 0.0318: z-score [7, 15]
inactive: fluorescence ratio [1] 1.04 | inhibition [2] -7.73% | inhibition [3] 4.1% | mean signal [5] 205 | red/green cell ratio (normalised) [6] 1.03 | z-score [7, 14] -0.537 and -0.644 and -0.85 | viability ([8]; at 0.000305 µM, OCI-C5x cells, with rucaparib 10 µM, 100% = cells with rucaparib alone) 108% | viability ([8]; at 0.000305 µM, OCI-C5x cells, without rucaparib) 112% | viability ([8]; at 0.000305 µM, OCI-P5x cells, with rucaparib 20 µM, 100% = cells with rucaparib alone) 101% | viability ([8]; at 0.000305 µM, OCI-P5x cells, without rucaparib) 110% | viability ([8]; at 0.00122 µM, OCI-C5x cells, with rucaparib 10 µM, 100% = cells with rucaparib alone) 116% | viability ([8]; at 0.00122 µM, OCI-C5x cells, without rucaparib) 116% | viability ([8]; at 0.00122 µM, OCI-P5x cells, without rucaparib) 103% | viability ([8]; at 0.00488 µM, OCI-C5x cells, with rucaparib 10 µM, 100% = cells with rucaparib alone) 131% | viability ([8]; at 0.00488 µM, OCI-C5x cells, without rucaparib) 107% | viability ([8]; at 0.0195 µM, OCI-C5x cells, with rucaparib 10 µM, 100% = cells with rucaparib alone) 113% | viability ([8]; at 0.0195 µM, OCI-C5x cells, without rucaparib) 110% | viability ([8]; at 0.0781 µM, OCI-C5x cells, with rucaparib 10 µM, 100% = cells with rucaparib alone) 121% | viability ([8]; at 0.0781 µM, OCI-C5x cells, without rucaparib) 107% | viability ([8]; at 0.0781 µM, OCI-P5x cells, with rucaparib 20 µM, 100% = cells with rucaparib alone) 118% | viability ([8]; at 0.0781 µM, OCI-P5x cells, without rucaparib) 125% | viability ([8]; at 0.313 µM, OCI-C5x cells, with rucaparib 10 µM, 100% = cells with rucaparib alone) 114% | viability ([8]; at 0.313 µM, OCI-C5x cells, without rucaparib) 118% | viability ([8]; at 0.313 µM, OCI-P5x cells, with rucaparib 20 µM, 100% = cells with rucaparib alone) 105% | viability ([8]; at 0.313 µM, OCI-P5x cells, without rucaparib) 104% | viability ([8]; at 1.25 µM, OCI-C5x cells, with rucaparib 10 µM, 100% = cells with rucaparib alone) 134% | viability ([8]; at 1.25 µM, OCI-C5x cells, without rucaparib) 117% | viability ([8]; at 1.25 µM, OCI-P5x cells, without rucaparib) 101% | viability ([8]; at 5 µM, OCI-C5x cells, with rucaparib 10 µM, 100% = cells with rucaparib alone) 124% | viability ([8]; at 5 µM, OCI-C5x cells, without rucaparib) 109% | log fold change Tl+ flux (F380Y) 0.0852 | log fold change Tl+ flux (F380Y/beta1) 0.00638 | log fold change Tl+ flux (F380Y/beta2Delta) 0.0463 | log fold change Tl+ flux (F380Y/beta4) 0.0721 | log fold change Tl+ flux [9] -0.00263 | log fold change Tl+ flux (R275C) 0.0285 | log fold change Tl+ flux (R275C/beta1) 0.00107 | log fold change Tl+ flux (R275C/beta2Delta) 0.0378 | log fold change Tl+ flux (R275C/beta4) 0.0617 | log fold change Tl+ flux (R275C/Slo1WT/beta2) -0.0543
0.93: normalised cell number [6, 13]

CC(Cc1ccc(O)c(O)c1)(NN)C(=O)O (configuration not stated)
97.1% and 84.8%: viability [10]
10100 and 12600: cell count [11, 19]
9190 and 11400: cell count [11, 18]
active: log fold change Tl+ flux (R275C) 0.0956
2.2 and 3.05: fold change [11, 17]
1.3: normalised cell number [6, 13]
inactive: parasite load remaining [10] 41.4% and 31.2% | fluorescence ratio [1] 1.04 | inhibition [2] -2.27% | inhibition [3] -0.48% | fluorescence ratio [4] 1.05 | mean signal [5] 254 | red/green cell ratio (normalised) [6] 1.18 | fold change [11, 16] 0.911 and 0.909 | log fold change Tl+ flux (F380Y) -0.0414 | log fold change Tl+ flux (F380Y/beta1) 0.04 | log fold change Tl+ flux (F380Y/beta2Delta) 0.0399 | log fold change Tl+ flux (F380Y/beta4) 0.0475 | log fold change Tl+ flux [9] 0.00594 | log fold change Tl+ flux (R275C/beta1) 0.024 | log fold change Tl+ flux (R275C/beta2Delta) 0.0162 | log fold change Tl+ flux (R275C/beta4) -0.024 | log fold change Tl+ flux (R275C/Slo1WT/beta2) -0.00513
1.1: normalised cell number [6, 12]

COC(=O)C[C@](O)(CCCC(C)(C)O)C(=O)O[C@@H]1C(OC)=C[C@]23CCCN2CCc2cc4c(cc2[C@H]13)OCO4
1.16: fold change [11, 17]
1670: cell count [11, 18]
1550: cell count [11, 19]
inactive: fluorescence ratio [1] 1 | inhibition [2] -0.22% | inhibition [3] 1.18% | fluorescence ratio [4] 0.99 | mean signal [5] 211 | fold change [11, 16] 1.08 | log fold change Tl+ flux (F380Y) 0.0231 | log fold change Tl+ flux (F380Y/beta1) -4.2e-05 | log fold change Tl+ flux (F380Y/beta2Delta) -0.00992 | log fold change Tl+ flux (F380Y/beta4) 0.013 | log fold change Tl+ flux [9] -0.0674 | log fold change Tl+ flux (R275C) -0.0969 | log fold change Tl+ flux (R275C/beta1) -0.0403 | log fold change Tl+ flux (R275C/beta2Delta) -0.0559 | log fold change Tl+ flux (R275C/beta4) -0.045 | log fold change Tl+ flux (R275C/Slo1WT/beta2) 0.0211

CC(CCCCC(=O)Nc1ccc(C(F)(F)F)cc1)NCCc1cnc[nH]1 (configuration not stated)
67%: viability [10]
8900 and 8240: cell count [11, 18]
10400 and 9060: cell count [11, 19]
1.55 and 0.779: fold change [11, 17]
inactive: parasite load remaining [10] 54.5% | fluorescence ratio [1] 0.96 | inhibition [2] -8.95% | inhibition [3] -4.33% | fluorescence ratio [4] 0.92 | mean signal [5] 233 | fold change [11, 16] 0.859 and 0.909 | log fold change Tl+ flux (F380Y) 0.0425 | log fold change Tl+ flux (F380Y/beta1) 0.0554 | log fold change Tl+ flux (F380Y/beta2Delta) -0.00659 | log fold change Tl+ flux (F380Y/beta4) -0.0291 | log fold change Tl+ flux [9] 0.0127 | log fold change Tl+ flux (R275C) -0.0675 | log fold change Tl+ flux (R275C/beta1) 0.0449 | log fold change Tl+ flux (R275C/beta2Delta) 0.0193 | log fold change Tl+ flux (R275C/beta4) 0.0332 | log fold change Tl+ flux (R275C/Slo1WT/beta2) 0.00571

CC(C)(S)C(N)C(=O)O (configuration not stated)
2.48 and 3.04: fold change [11, 17]
0.96: normalised cell number [6, 13]
95.3% and 72.3% and 93.1%: viability [10]
0.358: z-score [7, 15]
11000 and 11700: cell count [11, 18]
inactive: parasite load remaining [10] 70.2% and 91.2% and 22.9% | fluorescence ratio [1] 1.01 | inhibition [2] -10.4% | inhibition [3] -2.76% | fluorescence ratio [4] 0.98 | mean signal [5] 224 | red/green cell ratio (normalised) [6] 0.95 | fold change [11, 16] 0.987 and 0.932 | z-score [7, 14] 0.615 | log fold change Tl+ flux (F380Y) 0.0383 | log fold change Tl+ flux (F380Y/beta1) -0.0205 | log fold change Tl+ flux (F380Y/beta2Delta) -0.0259 | log fold change Tl+ flux (F380Y/beta4) 0.0204 | log fold change Tl+ flux [9] 0.0127 | log fold change Tl+ flux (R275C) -0.00906 | log fold change Tl+ flux (R275C/beta1) 0.00628 | log fold change Tl+ flux (R275C/beta2Delta) -0.0298 | log fold change Tl+ flux (R275C/beta4) 0.0197 | log fold change Tl+ flux (R275C/Slo1WT/beta2) -0.0192
1: normalised cell number [6, 12]
11100 and 12600: cell count [11, 19]
